Hits are enriched below; roughly 19% of the tested compounds scored in any of these assays.
HT1080NT lethal = qHTS for induction of synthetic lethality in tumor cells producing 2HG: qHTS for the HT-1080-NT fibrosarcoma cell line; 360,000 tested, 1.6% active; HT-1080-NT fibrosarcoma viability, CellTiter-Glo ATP luminescence, 48 h; Potency, µM (highest dose often 46.1 µM), without a hit: top-dose activity, negative = less viability, hits mostly cytotoxic;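 note: NT is the 2HG producing partner of a matched IDH1 knockdown line; potency is the fitted concentration of half-maximal effect; 0% = DMSO-treated cells and -100% = media-only wells without cells; nearly all actives have a fitted effect of over 55% in size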
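750 cells/well, RPMI + 5% FBS; 2 h settle, compound pin-transfer, 48 h at 37 degrees C. CellTiter-Glo 10 min RT, luminescence. Normalized to DMSO and media-only wells.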
TDP1 cell CPT = qHTS for Inhibitors of human tyrosyl-DNA phosphodiesterase 1 (TDP1): qHTS in cells in presence of CPT; chicken DT40 Tdp1-/-;hTDP1 cells + 20 nM CPT, ATP luminescence, 48 h; Potency, µM (top dose mostly 46.2 µM), without a hit: at the highest dose activity change, negative = growth inhibition, most hits filed as inhibitors; 420,000 tested, 12% active; AID 686979, 2013; note: potency is the fitted concentration of half-maximal effect; nearly all actives have a fitted effect of over 55% in size
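Cell growth measured by CellTiter-Glo luminescence after a minimum 48 h, 37 C compound exposure with 20 nM CPT in Tdp1-knockout DT40 cells stably expressing hTDP1, seeded 400/well; qHTS titration format.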
uPA surface inh = qHTS for Inhibitors of Cell Surface uPA Generation | cell surface uPA generation assay, qHTS | Potency, µM (top dose mostly 38.3 µM), inactives show at the top dose activity change, negative = inhibition, most hits filed as inhibitors | 330,000 tested, 0.31% active | AID 540303, 2011; active = well fitted inhibition curve with a large enough effect; inconclusive = small, poorly fitted or top-dose-only effect; inactive = no such curve, though single readings can be large or run the other way; tested in mouse RAW 264.7 cells; note: potency is the fitted concentration of half-maximal effect; nearly all actives have a fitted effect of over 55% in size
HT1080 IDH1KD tx = qHTS for induction of synthetic lethality in tumor cells producing 2HG: qHTS for the HT-1080-IDH1KD cell line. 360,000 tested, 2% active. HT-1080 IDH1 knockdown viability, ATP luminescence, 48 h. AID 686971, 2013. Potency, µM (highest dose often 46.1 µM), without a hit: top-dose activity, negative = toxicity, hits mostly cytotoxic;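 note: potency is the fitted concentration of half-maximal effect; 0% = DMSO wells and -100% = cell-free medium wells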
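In this qHTS, HT-1080 cells depleted of IDH1 are exposed for 48 h at 37 °C to compound titrations. Toxicity is scored from CellTiter-Glo luminescence, with DMSO as full viability and medium alone as none.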
TDP1 cell noCPT = qHTS for Inhibitors of human tyrosyl-DNA phosphodiesterase 1 (TDP1): qHTS in cells in absence of CPT | DT40 Tdp1-/- hTDP1 cells, no CPT, ATP luminescence, 48 h | 420,000 tested, 15% active | Potency, µM (top dose mostly 46.2 µM), for the others: at the top dose activity change, negative = growth inhibition, hits mostly inhibitors; note: potency is the fitted concentration of half-maximal effect; nearly all actives have a fitted effect of over 55% in size
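Luminescent ATP content (CellTiter-Glo) served as the growth readout. Knockout chicken DT40 cells expressing human TDP1 were exposed to compounds without camptothecin for a minimum 48 hr at 37 °C.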
IL1B secr inh = qHTS for Inhibitors of Inflammasome Signaling: IL-1-beta AlphaLISA Primary Screen; THP-1 LPS/ATP IL-1B secretion, AlphaLISA, 16 h; hits give low values; activity change, % at 57.5 µM; 360,000 tested, 4.7% active; AID 743279, 2014; in the data active = activity change below about -50%; inconclusive = mostly about -30% to -49%
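Secreted IL-1B measured by AlphaLISA bead assay after 16 h compound exposure of THP-1 cells; compounds (final up to 57.5 uM) added 1 h before LPS (250 ng/mL) and ATP (1.25 mM) stimulation; lower signal means less secretion.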
Starred values were filed as active, the others as inactive; ! = a repeat was not active; [ ] = dose if it differs, or a comment. Unless noted, calls come from the whole dose curve; as a rule, active = well fitted curve in the direction sought with a large enough effect; inconclusive = small, poorly fitted or top-dose-only effect, or another doubt; inactive = no such curve, though single readings can be large; an effect the other way counts as inactive or inconclusive. Unless noted, % is set by controls: 0 for no effect and ±100 for the full control effect.

Cc1ccc(S(=O)(=O)Nc2cc(C)c(O)c(Sc3n[nH]c(C)n3)c2)cc1 was read as HT1080NT lethal inconclusive, TDP1 cell CPT 18.4µM*, uPA surface inh -0.3%, HT1080 IDH1KD tx inconclusive, TDP1 cell noCPT inconclusive and IL1B secr inh -2.9.
Screening CCOc1ccccc1C(=O)N1CCOCC1 returned HT1080NT lethal -3.7%, TDP1 cell CPT -5.4%, uPA surface inh 2.3%, HT1080 IDH1KD tx -0.2%, TDP1 cell noCPT -3.3% and IL1B secr inh 7.8.
Screening Cc1ccc2nc(C)cc(C(=O)OCC(=O)c3ccc(Cl)c([N+](=O)[O-])c3)c2c1 returned HT1080NT lethal -5.7%, TDP1 cell CPT 16.4µM*, uPA surface inh -2.1%, HT1080 IDH1KD tx -3.9%, TDP1 cell noCPT inconclusive and IL1B secr inh -68.5*.
`CC(C)NC(=S)N=Nc1c(O)[nH]c2ccc(C(C)C)cc12` gave HT1080NT lethal -7.2%, TDP1 cell CPT 5.8µM*, uPA surface inh -29.6%, HT1080 IDH1KD tx 0.6%, TDP1 cell noCPT 5.17µM* and IL1B secr inh 0.5.
`Cc1nc2ccc(NC(=O)c3cccs3)cc2c(=O)n1Cc1ccc(Cl)cc1` gave HT1080NT lethal 6.31µM*, TDP1 cell CPT 18.4µM*, uPA surface inh -14.7%, HT1080 IDH1KD tx inconclusive, TDP1 cell noCPT inconclusive and IL1B secr inh -92.3*.
Screening O=c1nc2ccccc2c2n1CC(CN1CCN(c3ccccc3)CC1)N2 (stereo not drawn) returned TDP1 cell CPT 7.2% and TDP1 cell noCPT -6.2%.
O=S(=O)(c1cc(F)ccc1F)N1CCN(c2ncnc3ccccc23)CC1 was read as HT1080NT lethal inconclusive, TDP1 cell CPT 2.31µM*, uPA surface inh inconclusive, HT1080 IDH1KD tx inconclusive, TDP1 cell noCPT 2.06µM* and IL1B secr inh 72.1.
`CC(C)OC(=O)c1c(NC(=O)c2ccco2)sc2c1CCCCC2` gave HT1080NT lethal -28.1%, TDP1 cell CPT -0.2%, uPA surface inh -6.5%, HT1080 IDH1KD tx inconclusive, TDP1 cell noCPT inconclusive and IL1B secr inh -12.8.
For COC(=O)[C@@H](NS(=O)(=O)c1cc(Br)ccc1Br)C(C)C the results were HT1080NT lethal 0.1%, TDP1 cell CPT inconclusive, HT1080 IDH1KD tx 2.9%, TDP1 cell noCPT inconclusive and IL1B secr inh 25.2.
`C=CCc1cccc(/C=N/NC(=O)C(C)Nc2cccc(C)c2)c1O` (stereo not drawn) gave HT1080NT lethal inconclusive, TDP1 cell CPT 4.11µM*, uPA surface inh -2.0%, HT1080 IDH1KD tx inconclusive, TDP1 cell noCPT 2.91µM* and IL1B secr inh 35.1.
Screening CC(=O)c1cccc(NC(=O)c2oc3c(c2C)-c2nn(Cc4ccc(Cl)cc4)cc2CC3)c1 returned TDP1 cell CPT inconclusive and TDP1 cell noCPT 25.9µM*.
`CCCCc1cc2ccccc2c(OCCN(C)C)n1` gave HT1080NT lethal 5.5%, TDP1 cell CPT 9.03µM*!, uPA surface inh 6.7%, HT1080 IDH1KD tx 9.8%, TDP1 cell noCPT inconclusive and IL1B secr inh -26.7.
CCc1ccccc1S(=O)(=O)Cc1ccc(C(=O)NCCc2ccc(C)cc2)o1 was read as TDP1 cell CPT inconclusive and TDP1 cell noCPT 29.1µM*.
CCOc1ccc(C(=S)N2CCCC2)cc1 was read as HT1080NT lethal 18.9%, TDP1 cell CPT -4.7%, uPA surface inh 3.0%, HT1080 IDH1KD tx 12.0%, TDP1 cell noCPT -4.6% and IL1B secr inh 22.5.
For Cc1ccc(S(=O)(=O)/C=C2\OCc3ccccc32)cc1 the results were HT1080NT lethal 0.2%, TDP1 cell CPT -28.0%, HT1080 IDH1KD tx 15.8%, TDP1 cell noCPT -26.6% and IL1B secr inh -11.5.
COc1ccc2c(=O)c(C(=O)NCc3ccccc3)c[nH]c2c1 was read as HT1080NT lethal -24.2%, TDP1 cell CPT -23.7%, uPA surface inh 5.1%, HT1080 IDH1KD tx -28.8%, TDP1 cell noCPT inconclusive and IL1B secr inh -1.3.
CC(Cc1ccccc1)NC(=O)CN1C(=O)c2ccccc2S1(=O)=O (stereo not drawn) was read as HT1080NT lethal 7.9%, TDP1 cell CPT 5.3%, uPA surface inh 6.9%, HT1080 IDH1KD tx 4.0%, TDP1 cell noCPT 9.5% and IL1B secr inh 11.2.
Screening C[C@@H]1CCCCO[C@H](CN(C)S(=O)(=O)c2ccccc2)[C@@H](C)CN([C@H](C)CO)C(=O)c2cc(NC(=O)Cc3ccccc3)ccc2O1 returned HT1080NT lethal 3.5%, TDP1 cell CPT 20.6µM*, HT1080 IDH1KD tx -4.7%, TDP1 cell noCPT inconclusive and IL1B secr inh -1.4.
O=C(Nc1cc(Cl)ccc1N1CCOCC1)c1ccc2c(c1)OCCO2 was read as HT1080NT lethal -0.5%, TDP1 cell CPT inconclusive, uPA surface inh 2.1%, HT1080 IDH1KD tx 0.1%, TDP1 cell noCPT -15.9% and IL1B secr inh -70.5*.
O=C(N/N=C/c1ccccc1F)NC12CC3CC(CC(C3)C1)C2 was read as HT1080NT lethal 6.8%, TDP1 cell CPT inconclusive, uPA surface inh -1.9%, HT1080 IDH1KD tx 1.1%, TDP1 cell noCPT -17.2% and IL1B secr inh 7.3.
Screening COc1ccc2c(c1)CCc1c(C(=O)Nc3cc(OC)c(Cl)cc3OC)noc1-2 returned TDP1 cell CPT -5.2% and TDP1 cell noCPT inconclusive.
COc1cc(NC(=O)Nc2ccccc2)c(OC)cc1NC(=O)CN1CCCCC1 was read as HT1080NT lethal inconclusive, TDP1 cell CPT inconclusive, uPA surface inh -7.1%, HT1080 IDH1KD tx inconclusive, TDP1 cell noCPT inconclusive and IL1B secr inh -10.1.
`COC(=O)c1c(SCC(=O)Nc2cccc(C(F)(F)F)c2)[nH]c2ccccc2c1=O` gave TDP1 cell CPT 5.8µM* and TDP1 cell noCPT 5.8µM*.
`CC(=O)c1ccc(OCc2cc(C(=O)N(C)C(C)c3nccs3)no2)cc1` (stereo not drawn) gave HT1080NT lethal -2.9%, TDP1 cell CPT 16.4µM*, uPA surface inh -7.3%, HT1080 IDH1KD tx -8.0%, TDP1 cell noCPT inconclusive and IL1B secr inh 21.5.
Screening CN(C)Cc1ccccc1-c1cc(NC2CC2)ncn1 returned TDP1 cell CPT -7.5% and TDP1 cell noCPT 1.9%.
For COc1cc(C(C)=O)ccc1OCC(=O)Nc1ccc(S(=O)(=O)N2CCCCC2)cc1 the results were HT1080NT lethal -0.5%, TDP1 cell CPT -95.4%, HT1080 IDH1KD tx 1.8%, TDP1 cell noCPT 0.461µM* and IL1B secr inh -4.8.
For O=C(C[n+]1cc(Br)cc2ccccc21)c1ccc(Br)cc1 the results were HT1080NT lethal -13.8%, TDP1 cell CPT inconclusive, uPA surface inh -1.7%, HT1080 IDH1KD tx -16.7%, TDP1 cell noCPT inconclusive and IL1B secr inh -65.7*.

Bioassay records: PubChem BioAssay, National Center for Advancing Translational Sciences (NCATS)
